Experimental data taken from the supplement of paper PMC10338343.
± gives the standard deviation.

The sequences below were run on EfPiwi piRISC loaded with piRNA #1 (26 nt) (assay: pre-steady-state target cleavage rate (min^-1); auxiliary factor: 500 nM Ephydatia muelleri Gtsf1; guide: piRNA #1 5'p-UGAGGUAGUAGGUUGUAUAGUAUCCA; MIWI and MILI are mouse PIWI proteins and EfPiwi is from a freshwater sponge; tags in brackets are library labels; higher = faster piRNA-guided slicing of the target).
How it was run: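 With or without 500 nM GTSF1 partner protein, 1 nM active affinity-purified piRISC carrying one synthetic guide was mixed with 0.1 nM transcribed, DNA-blocked target RNA library in HEPES–potassium acetate buffer at 33 °C for 0–8 or 0–960 min. Uncleaved targets were sequenced and normalised to depth and to weakly complementary targets, three trials were pooled, and k3 was capped at 0.0001 min^-1. The pre-steady-state cleavage rate came from a burst-and-steady-state fit.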

Sequence	pre-steady-state target cleavage rate
GGAGUGGAUACUAUACAACCUACUCCCUCA	0.00426 ± 0.0017
GGAGAGCAUACUAUACAUCCUACUACCUCA	0.00491 ± 0.0024
GGAGACCUUACUAUCCAACCUACUACCUCA	0.0791 ± 0.034
GGAGAGCAUACUAUACAACCUACUUCCUCA	0.00292 ± 0.0021
GGAGACGAUACUAUACAACCUUCAACCUCA	0.00247 ± 0.0013
GGAGACGAUACAAUACAACCUACUACGUCA	0.00361 ± 0.0032
GGAGACCAACUAUACAACCUACUACCUCA	0.00596 ± 0.0037
GGAGACCAUACUAUACAUCCAACUACCUCA	0.00245 ± 0.0022
GGAGACCUAACUAUACAACCUACUACCCCA	0.00474 ± 0.0039
GGAGAGGAUACUAUACAACCUACUACCUGCA	0.00613 ± 0.0026
GGAGACCUUACUAUACAACCUACAACCUCA	0.00341 ± 0.0024
GGAGACGAUACUAUACAACCUACUAGCCUCA	0.00485 ± 0.002
GGAGAGGAUACUAUACUUCCUACUACCUCA	0.00555 ± 0.0051
GGAGACGAUACUUACAACCUACUACCUCA	0.00671 ± 0.0036
GGAGACGUUACUAUACAAGCUACUACCUCA	0.00435 ± 0.002
GGAGAGGAUACGAUACAACCUACUACCUCA	0.00899 ± 0.0037
GGAGACCUAACUAUACAACCUACAACCUGA	0.00402 ± 0.0029
GGAGAGCAUACUUUACAACCUACUACCUCA	0.0083 ± 0.0045
GGAGAGGAUACUAUACAACCUAACUACCUCA	0.00656 ± 0.0027
GGAGUGGAUACUAUACAACCUACUACGUGA	0.00378 ± 0.0015

Sequence	pre-steady-state target cleavage rate
GGAGUGGAUACUAUACAACCUACUAUCUCA	0.0684 ± 0.026
GGAGACCAUACAAUACAUCCUACUACCUCA	0.00484 ± 0.003
GGAGAGCAUACUAUACAACCAACUACCUCA	0.00434 ± 0.0022
GGAGACGUACUAUACAACCUACUACCUCA	0.0561 ± 0.022
GGAGACCAUACUAUACAACCUACUACCGCA	0.00689 ± 0.0023
GGAGACGAUAAUAUACAACCUACUACCUCA	0.072 ± 0.025
GGAGACCAUACUAUACAACCUACUAGGAGA [g6:g23:cont:t1A]	0.00788 ± 0.0042
GGAGACCAUACUAUACAACCUACAACCUGA	0.00439 ± 0.0042
GGAGACCUAUGUAUACAACCUACUACCUCG [g2:g19:cont:t1G]	0.00909 ± 0.0048
GGAGACCUAUGUAUACAACCUACUACCUCU [g2:g19:cont:t1U]	0.404 ± 0.18
GGAGUGGAUACUAUACAACCUACUACCUCG [g2:g26:cont:t1G]	0.0718 ± 0.025
GGAGACCAAACUAUACAACCUAGUACCUCA	0.00518 ± 0.0029
GGAGUGGAUACUAUACAACUUACUACCUCA	0.01 ± 0.0049
GGAGUGGAUACUAUACAACCCACUACCUCA	0.00487 ± 0.0019
GGAGACGAUUCUAUACAACCAACUACCUCA	0.00258 ± 0.0018
GGAGACCAUUCUAUACAACGUACUACCUCA	0.00402 ± 0.0025
GGAGAGGAUACUAAACAACCUACUAGCUCA	0.00242 ± 0.0017
GGAGACCUUACUAUACAUCCUACUACCACA	0.0038 ± 0.0032
GGAGACCUAUCAUAUACAACCUACUACCUCA	0.0103 ± 0.0048
GGAGACGAUACUAUGACAACCUACUACCUCA	0.00896 ± 0.0044
